According to paper PMC5540273 (PLoS ONE, 2017):

Legend:
Settings in all cases: concentration: 1 μM, replicates: in singlicate; n = 1
LYN = test system: LYN
LZK = test system: T1, LZK
T1 construct: gene MAP3K13

MAK = test system: MAK
MAP3K15 = test system: MAP3K15
MAP3K1 = test system: MAP3K1
MAP3K2 = test system: MAP3K2
MAP3K3 = test system: MAP3K3
MAP3K4 = test system: MAP3K4
MAP4K2 = test system: MAP4K2
MAP4K3 = test system: MAP4K3
MAP4K4 = test system: MAP4K4
MAP4K5 = test system: MAP4K5
MAPKAPK2 = test system: MAPKAPK2
MAPKAPK5 = test system: MAPKAPK5
MARK1 = test system: MARK1
MARK2 = test system: MARK2
MARK3 = test system: MARK3
MARK4 = test system: MARK4
MAST1 = test system: MAST1
MEK1 = test system: T2, MEK1
T2 construct: gene MAP2K1
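Further: KINOMEscan kinase panel screen.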

| SMILES | %Inh (LYN) [%] | %Inh (LZK) [%] | %Inh (MAK) [%] | %Inh (MAP3K15) [%] | %Inh (MAP3K1) [%] | %Inh (MAP3K2) [%] | %Inh (MAP3K3) [%] | %Inh (MAP3K4) [%] | %Inh (MAP4K2) [%] | %Inh (MAP4K3) [%] | %Inh (MAP4K4) [%] | %Inh (MAP4K5) [%] | %Inh (MAPKAPK2) [%] | %Inh (MAPKAPK5) [%] | %Inh (MARK1) [%] | %Inh (MARK2) [%] | %Inh (MARK3) [%] | %Inh (MARK4) [%] | %Inh (MAST1) [%] | %Inh (MEK1) [%] |
| --- | --- | --- | --- | --- | --- | --- | --- | --- | --- | --- | --- | --- | --- | --- | --- | --- | --- | --- | --- | --- |
| Cc1ccccc1-n1cnc2c(N)ncnc21 [SKF-97510] | 0 | 0 | 0 | 0 | 0 | 0 | 0 | 0 | 0 | 0 | 0 | 0 | 0 | 0 | 0 | 0 | 0 | 0 | 12 | 0 |
| COc1ccc(CNC(=O)NC2CCN(c3ccnc(Nc4cc(OC)c(OC)c(OC)c4)n3)C2)cc1 (stereo not shown) [GSK1379748] | 0 | 43 | 17 | 0 | 0 | 0 | 0 | 2 | 5 | 0 | 0 | 0 | 0 | 0 | 0 | 0 | 0 | 0 | 13 | 0 |
| O=S(=O)(c1ccc(-c2ccnc3[nH]ccc23)cc1)N1CCCC1 [GSK846226] | 0 | 0 | 24 | 0 | 14 | 7 | 0 | 0 | 0 | 0 | 0 | 0 | 0 | 0 | 0 | 8 | 0 | 0 | 0 | 24 |
| COc1ccc2nc(-c3cccc(C)n3)nc(Nc3ccncc3)c2c1 [GSK204919] | 0 | 0 | 25 | 0 | 22 | 0 | 0 | 9 | 0 | 12 | 0 | 0 | 17 | 0 | 0 | 0 | 0 | 0 | 0 | 0 |
| O=C(Nc1n[nH]c2nc(-c3nccs3)c(Br)cc12)C1CCCC1 [SB-742609] | 0 | 0 | 75 | 6 | 15 | 5 | 0 | 28 | 0 | 0 | 2 | 4 | 22 | 0 | 0 | 0 | 0 | 0 | 0 | 0 |
| Cl.NC(=O)c1cccc(Nc2nccc(Nc3ccc(Oc4cccc(Cl)c4)c(Cl)c3)n2)c1 [GW659008] | 29 | 19 | 9 | 0 | 3 | 0 | 0 | 33 | 0 | 0 | 18 | 33 | 8 | 0 | 13 | 0 | 0 | 24 | 5 | 0 |
| Cc1c(Cn2ccn3c(=O)cc(N4CCOCC4)nc23)cccc1C(F)(F)F [GSK2289044] | 22 | 0 | 20 | 0 | 15 | 7 | 0 | 20 | 1 | 0 | 0 | 0 | 4 | 0 | 0 | 5 | 2 | 0 | 0 | 0 |
| COc1ccccc1-c1ccc2c(NC(=O)C3CC3)n[nH]c2n1 [SB-711239] | 18 | 24 | 23 | 0 | 0 | 0 | 0 | 32 | 0 | 0 | 25 | 26 | 27 | 2 | 0 | 0 | 0 | 0 | 26 | 0 |
| Cc1ccc(NC(=O)Nc2cccc(Cl)c2)cc1-c1ccc(C(=O)Nc2ccncc2)cc1 [GSK1398468] | 0 | 0 | 19 | 0 | 0 | 0 | 0 | 7 | 0 | 0 | 0 | 0 | 0 | 0 | 26 | 0 | 0 | 12 | 0 | 100 |
| Cn1ccc2ncnc(Oc3cccc(C(=O)Nc4ccccc4)c3)c21 | 9 | 0 | 8 | 0 | 0 | 11 | 0 | 0 | 2 | 15 | 8 | 0 | 0 | 12 | 13 | 0 | 0 | 6 | 35 | 1 |
| Cl.Oc1ccc(-c2nc(-c3ccccc3)[nH]c2-c2ccncc2)cc1 [SB-428218] | 33 | 47 | 18 | 0 | 0 | 0 | 0 | 7 | 0 | 0 | 0 | 0 | 13 | 0 | 0 | 0 | 0 | 0 | 0 | 0 |
| Fc1cccc(COc2nnc(-c3ccc4c(c3)CCO4)o2)c1 | 6 | 14 | 0 | 17 | 17 | 0 | 0 | 0 | 0 | 2 | 0 | 0 | 0 | 11 | 14 | 24 | 0 | 24 | 21 | 5 |
| Cc1cccc(-c2nc(C)cc(Nc3ccncc3)n2)n1 [GSK257997] | 0 | 0 | 16 | 0 | 21 | 0 | 0 | 14 | 0 | 0 | 2 | 0 | 20 | 0 | 0 | 0 | 4 | 0 | 0 | 0 |
| CC(=O)Nc1nc2cnc(Nc3cc(NC(=O)c4cccc(CCC#N)c4)ccc3C)nc2s1 | 25 | 24 | 0 | 8 | 0 | 0 | 20 | 0 | 0 | 0 | 0 | 0 | 11 | 3 | 14 | 0 | 0 | 12 | 0 | 0 |
